Data from PubChem BioAssay (EPA / NIEHS).
Results filed as inconclusive are left out. Activity calls are given as the source filed them. The calls were made as follows: active = hit-call score of the fitted dose curve at least 0.9, where 1 is the maximum; inconclusive = response in the unintended direction; inactive = score below 0.9.

tested on: not listed separately; assay: ATG_M_32_TRANS: Attagene TRANS-FACTORIAL HepG2 Assay for M32 Transcription Factor (Internal Marker) (AID 2282984); settings: HepG2 Attagene TRANS M32 internal marker reporter;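 also: transcript level of a background control reporter unit measured by RT-PCR and capillary electrophoresis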
Outline: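 Using transiently transfected HepG2 cells exposed to test chemicals for 24 h, reporter transcripts are converted to labelled cDNA fragments and quantified by capillary electrophoresis. DMSO defines the activity baseline.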

SMILES | outcome
O=P(O)(O)CN(CP(=O)(O)O)CP(=O)(O)O | inactive
Clc1nc(Cl)nc(Cl)n1 | inactive
CC(C)(c1ccc(OCC2CO2)cc1)c1ccc(OCC2CO2)cc1 (stereo unspecified) | inactive
CNC | inactive
CCOC(=O)/C=C(C)/C=C/C[C@@H](C)CCCC(C)C | inactive
ClCc1ccccn1 | inactive
CC(C)OC(=O)Nc1ccccc1 | inactive
NNC(=S)NN | inactive
CCOP(=O)(CN(CCO)CCO)OCC | inactive
COc1cc2c(cc1OC)[C@@]13CCN4CC5=CCO[C@H]6CC(=O)N2[C@H]1[C@H]6[C@H]5C[C@H]43 | inactive
O=[N+]([O-])c1c(Cl)c(Cl)cc(Cl)c1Cl | inactive
COc1cccc(C=O)c1 | inactive
NC(=S)Nc1ccccc1 | inactive
O=Cc1cccc(Oc2ccccc2)c1 | inactive
CC(Br)C(=O)O (stereo unspecified) | inactive
C[C@]12CC[C@H](O)CC1=CC[C@@H]1[C@@H]2CC[C@]2(C)C(=O)CC[C@@H]12 | inactive
Cc1ccccc1N | inactive
CCCCCCCCC(=O)NCc1ccc(O)c(OC)c1 | inactive
Cn1sc(Cl)cc1=O | inactive
CC(C)(C)c1cc(O)ccc1O | inactive
CC(C)c1cccc(C(C)C)c1O | inactive
Cc1ccc2ccccc2c1C | inactive
Nc1cccc(Cl)c1 | inactive
ClC1=C(Cl)[C@]2(Cl)[C@H]3[C@H]([C@H]4C=C[C@H]3C4)[C@@]1(Cl)C2(Cl)Cl | inactive
CCCCC(CC)CO[N+](=O)[O-] (stereo unspecified) | inactive
COc1cc(OC)nc(NC(=O)NS(=O)(=O)c2ncccc2C(=O)N(C)C)n1 | inactive
COP(=S)(OC)Oc1c(Cl)cc(C)cc1Cl | inactive

target: Nuclear receptor subfamily 4 group A member 2 (Homo sapiens) (UniProt P43354); assay: ATG_NURR1_TRANS: Attagene TRANS-FACTORIAL HepG2 Assay for human Nuclear Receptor Related Protein 1 (NURR1) (AID 2282985); settings: HepG2 Attagene TRANS reporter, mRNA readout
Sequence (P43354 whole entry, looked up): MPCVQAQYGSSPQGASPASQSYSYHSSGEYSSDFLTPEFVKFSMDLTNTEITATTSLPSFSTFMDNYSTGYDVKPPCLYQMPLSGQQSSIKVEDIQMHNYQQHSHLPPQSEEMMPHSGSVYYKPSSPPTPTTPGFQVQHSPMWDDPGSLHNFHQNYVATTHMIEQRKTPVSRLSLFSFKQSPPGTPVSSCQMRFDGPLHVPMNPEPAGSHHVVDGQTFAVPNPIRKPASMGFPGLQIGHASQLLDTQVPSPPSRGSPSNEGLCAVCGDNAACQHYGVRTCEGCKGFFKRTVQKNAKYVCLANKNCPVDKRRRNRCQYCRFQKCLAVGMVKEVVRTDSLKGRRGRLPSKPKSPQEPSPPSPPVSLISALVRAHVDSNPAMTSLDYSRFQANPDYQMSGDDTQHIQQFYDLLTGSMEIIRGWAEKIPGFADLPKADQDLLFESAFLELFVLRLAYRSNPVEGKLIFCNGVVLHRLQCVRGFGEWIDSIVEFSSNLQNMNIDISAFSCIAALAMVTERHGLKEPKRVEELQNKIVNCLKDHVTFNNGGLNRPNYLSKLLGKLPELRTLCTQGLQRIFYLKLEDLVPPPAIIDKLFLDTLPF
Outline: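 Cells: HepG2, transiently transfected. Exposure: 24 h. Detection: fluorescence of labelled RT-PCR products separated by capillary electrophoresis; upward fit versus DMSO.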

SMILES | outcome | AC50
O=P(O)(O)CN(CP(=O)(O)O)CP(=O)(O)O | inactive | 
Clc1nc(Cl)nc(Cl)n1 | inactive | 
CC(C)(c1ccc(OCC2CO2)cc1)c1ccc(OCC2CO2)cc1 (stereo unspecified) | inactive | 
CNC | inactive | 
OCC(O)CCl (stereo unspecified) | inactive | 
Nc1cccc2ccccc12 | inactive | 
CCOC(=O)/C=C(C)/C=C/C[C@@H](C)CCCC(C)C |  | 125 µM (active)
CCOP(=O)(CN(CCO)CCO)OCC | inactive | 
Cc1ccccc1N | inactive | 
CCCCCCCCC(=O)NCc1ccc(O)c(OC)c1 | inactive | 
Nc1cccc(Cl)c1 | inactive | 
C[C@@H](Oc1ccc(Cl)cc1Cl)C(=O)O | inactive | 
ClC1=C(Cl)[C@]2(Cl)[C@H]3[C@H]([C@H]4C=C[C@H]3C4)[C@@]1(Cl)C2(Cl)Cl | inactive | 
CCCCC(CC)CO[N+](=O)[O-] (stereo unspecified) | inactive | 
